Among the data in PubChem BioAssay (NCI) are growth values, retold here.

This is part of a sample that, as a whole, favours compounds with a hit. Of some 83,000 tested, about 20% had one in any assay.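 Percent growth is the endpoint: 0 to 100 indicates growth inhibition (40 means 60% inhibition), 0 means no net growth, and negative values indicate cell death.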 Values without a mark were called inactive. Active and inactive are the calls of the source. Rule for the calls: active = growth percent below 10; inactive = the rest.

This assay deals with SF-268 CNS. The assay is described as follows: NCI-60 one-dose screen, 48 h (100 = growth as untreated, 0 = no growth, -100 = all killed). Particulars: 10 µM unless noted.
In the case of `COc1ccc(-c2cnc3ccnn3c2-c2cc(OC)c(OC)c(OC)c2)cc1`, the growth was 53.3%.

Consider `COc1cc2cc(C(=O)Nc3ccccc3)c(N)nc2cc1OC`, for which the growth is 26.2%. Take `O=C(C=P(c1ccccc1)(c1ccccc1)c1ccccc1)CCl`: the growth was -12.2% (active). For `CCCCCCCCCCCCCCCCS(=O)(=O)Nc1cc(C(=O)NN)cc(C(=O)NN)c1`, the growth is 43.4%. For `COS(=O)(=O)CCN(CCOS(C)(=O)=O)S(C)(=O)=O`, the growth is 107%. `CCn1c(CN2CCN(Cc3ccccc3)CC2)nc2cc(NC(=O)c3cccs3)ccc21`: the growth is -88.3% (active). Take `CC(=O)c1ccc(-n2c(-c3cc(-c4ccsc4)n[nH]3)n[nH]c2=S)cc1`: the growth is 107%. Turning to `CCN(CC)Cc1cc(Nc2ccnc3cc(Cl)ccc23)cc(-c2ccc(Cl)cc2)c1O`, the growth is 8.65% (active). Turning to `O=C(NCC(c1ccsc1)N1CCCCCC1)c1ccc(C(F)(F)F)cc1` (stereo unspecified), the growth is 98.3%. On to `COc1cc(NC(C)CCCN)c2ncccc2c1Oc1ccc(Cl)cc1` (stereo unspecified), for which the growth was 77.5%. Take `O=C(c1ccccc1)N(CCCCl)C(=O)N(CCCCl)C(=O)c1ccccc1`: the growth is 100%. In the case of `COc1ccc(C2=CC(c3ccc(OC)cc3Br)N3C=CSC3=N2)cc1` (stereo unspecified), the growth is 77.1%.

Regarding `CC(=O)c1nn(-c2ccccc2)/c(=N\N=C\c2coc3ccc(F)cc3c2=O)s1`, the growth was 87.8%. For the molecule `O=C(c1ccc(C(F)(F)F)c(Cl)c1)N(Cc1ccc(Cl)cc1)c1ccc(-c2cc(C(F)(F)F)[nH]n2)c(O)c1`, the growth is 7.06% (active). As for `C/C(=N\OC(=O)Nc1cccc(Cl)c1)c1ccccc1`, the growth was 113%. In the case of `C/C(=C\C(=N\N=C(N)N)c1ccc(Cl)cc1)c1ccc(Cl)cc1`, the growth is -89.2% (active). In the case of `O=C(NO)c1ccc(NCc2csc3ccccc23)cc1` it was 68.8%.

For `C#CC[C@@H]1C[C@]2(C)[C@H]3CC=C4[C@H]5CC(C)(C)CC[C@]5(C(=O)NCCCCN)CC[C@@]4(C)[C@]3(C)CC[C@H]2C(C)(C)[C@H]1OC(C)=O`, the growth was 89.4%. As to `Oc1ccc(Cl)cc1-c1cc(-c2ccccc2Cl)[nH]n1`, the growth is 49.6%.

As for `CC1C2CCC(C2)C1COCCOCCO` (stereo unspecified), the growth is 112%. On to `O=C1C(Cl)=C(N/N=c2/[nH][nH]/c(=N/NC3=C(Cl)C(=O)c4ccccc4C3=O)c3ccccc23)C(=O)c2ccccc21`, for which the growth is 41.7%. Take `COc1ccc(/C=c2\c(=O)n(-c3ccccc3)c3nn4c(n23)=NNC42CCCCC2)cc1`: the growth is 92%. As for `CCNC(=S)N(Cc1ccccc1)Cc1ccccc1`, the growth was 116%. In the case of `N#CC1=C(N)Oc2nc[nH]c(=O)c2C1c1cccs1` (stereo unspecified) it was 108%.

For `CCN(C(=O)Nc1cccc2ccccc12)c1ccccc1`, the growth is 104%. As to `COc1ccc(-c2nc(-c3cc(OC)cc(OC)c3)[nH]c2-c2ccc(OC)cc2)cc1`, the growth was 88.6%.
